# Laboratory results published in PubChem BioAssay (NCI).
# This is part of a sample that, as a whole, favours compounds with a hit. Of some 79,000 tested, about 15% had one in any assay. A number with no mark means an inactive call. Active and inactive are the calls of the source. Rule as the data show it: active = growth inhibition above about 70%; inactive = the rest.
# Columns and labels:
# [1] = NCI Yeast Anticancer Drug Screen. Data for the rad52 strain (AID 147);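 also: 0% = growth of vehicle-treated control cultures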; details: S. cerevisiae rad52 mutant growth inhibition, active compounds read high
# Method in brief: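 Read-out: growth inhibition versus vehicle-treated controls. Cells were a DNA repair-deficient yeast strain treated with compounds.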
# [2] = NCI Yeast Anticancer Drug Screen. Data for the wt1 strain (AID 149);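 also: 0% = growth of vehicle-treated wt1 cultures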; details: S. cerevisiae wt1 strain (SPY 50644) growth inhibition, active compounds read high
# Method in brief: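 Readout: yeast growth inhibition, normalised to vehicle controls, in the wt1 strain exposed to test compounds.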
# [3] = NCI Yeast Anticancer Drug Screen. Data for the rad50EPP+ strain (AID 151);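 also: 0% = growth of vehicle-treated control cultures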; details: S. cerevisiae rad50 mutant strain, active compounds read high
# Method in brief: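 Growth inhibition read against vehicle controls in rad50EPP+ yeast, a strain altered in DNA damage repair, after compound exposure.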
# [4] = NCI Yeast Anticancer Drug Screen. Data for the rad50 strain (AID 155);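 also: 0% = growth of vehicle-only cultures of the same strain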; details: S. cerevisiae rad50 strain growth inhibition, active compounds read high
# Method in brief: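 Compounds were tested on a yeast strain with an engineered DNA damage repair alteration; the reported value is growth inhibition normalised to vehicle treatment.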
# [5] = NCI Yeast Anticancer Drug Screen. Data for the mec2-1 strain (AID 157); details: S. cerevisiae mec2-1 strain, active compounds read high
# Method in brief: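 Yeast mec2-1 mutant treated with compound. Readout: growth inhibition vs vehicle controls.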
# [6] = NCI Yeast Anticancer Drug Screen. Data for the rad14 strain (AID 159);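 also: 0% = growth of vehicle-treated control cultures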; details: S. cerevisiae rad14 strain growth inhibition, active compounds read high
# Method in brief: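 Compound-treated yeast with a defined DNA-repair lesion; growth inhibition normalised to vehicle-treated cultures.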
# [7] = NCI Yeast Anticancer Drug Screen. Data for the sgs1 mgt1 strain (AID 161);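 also: 0% = growth of cultures given vehicle only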; details: S. cerevisiae sgs1 mgt1 strain, active compounds read high
# Method in brief: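 Mutant yeast exposed to compound; growth scored against vehicle-only wells.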
# [8] = NCI Yeast Anticancer Drug Screen. Data for the CLN2oe strain (AID 163);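 also: 0% = growth of vehicle-only control cultures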; details: S. cerevisiae CLN2oe strain, active compounds read high
# Method in brief: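 Read-out: yeast growth inhibition, expressed relative to vehicle-only controls. The strain bears an engineered cell-cycle alteration.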
# [9] = NCI Yeast Anticancer Drug Screen. Data for the cln2 rad14 strain (AID 165);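 also: 0% = growth equal to vehicle treated cultures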; details: S. cerevisiae cln2 rad14 strain, active compounds read high
# Method in brief: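 cln2 rad14 yeast strain; compound exposure; growth inhibition read vs vehicle controls.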
# [10] = NCI Yeast Anticancer Drug Screen. Data for the bub3 strain (AID 167); details: S. cerevisiae bub3 mutant strain, active compounds read high
# Method in brief: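 Growth of a checkpoint-deficient yeast mutant is measured after compound exposure. Values represent inhibition relative to vehicle.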
# [11] = NCI Yeast Anticancer Drug Screen. Data for the wt2 strain (AID 169);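 also: 0% = growth of vehicle-treated yeast cultures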; details: S. cerevisiae wt2 strain growth inhibition, active compounds read high
# Method in brief: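 Read-out: growth inhibition versus vehicle-treated control cultures after compound exposure of the yeast strain.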
# [12] = NCI Yeast Anticancer Drug Screen. Data for the mlh1 strain (AID 171);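 also: 0% = growth of vehicle-treated control cultures of the same strain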; details: S. cerevisiae mlh1 strain growth inhibition, active compounds read high
# Method in brief: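 Read-out: growth inhibition versus vehicle controls. Strain: engineered yeast with a defined DNA repair or cell cycle defect, compound-treated.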
# [13] = NCI Yeast Anticancer Drug Screen. Data for the sgs1 strain (AID 173);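 also: 0% = growth of vehicle-only control cultures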; details: S. cerevisiae sgs1 mutant, active compounds read high
# Method in brief: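 Read-out: yeast growth inhibition relative to vehicle controls, following compound exposure of a strain with a defined DNA repair/cell cycle alteration.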
# [14] = NCI Yeast Anticancer Drug Screen. Data for the mlh1 rad18 strain (AID 175); details: S. cerevisiae mlh1 rad18 strain growth inhibition, active compounds read high
# Method in brief: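 Yeast w/ defined DNA-repair lesions; compound exposure; growth vs vehicle controls → % inhibition.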
# [15] = NCI Yeast Anticancer Drug Screen. Data for the rad18 strain (AID 177); details: S. cerevisiae rad18 mutant growth inhibition, active compounds read high
# Method in brief: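 Readout: growth inhibition vs vehicle controls. Cells: genetically altered yeast strain, DNA repair defect.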
# [16] = at 5.0 µM (retest, dose inferred, filed as 0.5)
# [17] = at 50.0 µM (retest, dose inferred, filed as 5.0)
smiles,measurement,setting,value
CCN(CC)CCNC(=O)c1nn(-c2ccc(Cl)cc2)c2c1CCc1cc(OC)ccc1-2,growth inhibition,[1]; at 1.2 µM,-16%
same,growth inhibition,[1]; at 3.7 µM,13%
same,growth inhibition,[1]; at 11.0 µM,26%
same,growth inhibition,[1]; at 33.0 µM,40%
same,growth inhibition,[1]; at 100.0 µM,94% (active)
same,growth inhibition,[2]; at 1.2 µM,10%
same,growth inhibition,[2]; at 3.7 µM,22%
same,growth inhibition,[2]; at 11.0 µM,25%
same,growth inhibition,[2]; at 33.0 µM,24%
same,growth inhibition,[2]; at 100.0 µM,58%
same,growth inhibition,[3]; at 1.2 µM,18%
same,growth inhibition,[3]; at 3.7 µM,32%
same,growth inhibition,[3]; at 11.0 µM,43%
same,growth inhibition,[3]; at 33.0 µM,44%
same,growth inhibition,[3]; at 100.0 µM,56%
same,growth inhibition,[4]; at 1.2 µM,6%
same,growth inhibition,[4]; at 3.7 µM,5%
same,growth inhibition,[4]; [16],1%
same,growth inhibition,[4]; at 11.0 µM,17%
same,growth inhibition,[4]; at 33.0 µM,59%
same,growth inhibition,[4]; [17],80% (active)
same,growth inhibition,[4]; at 50.0 µM,59.2%
same,growth inhibition,[4]; at 100.0 µM,95% (active)
same,growth inhibition,[5]; at 1.2 µM,-10%
same,growth inhibition,[5]; at 3.7 µM,-2%
same,growth inhibition,[5]; [16],-16%
same,growth inhibition,[5]; at 11.0 µM,4%
same,growth inhibition,[5]; at 33.0 µM,0%
same,growth inhibition,[5]; [17],54%
same,growth inhibition,[5]; at 50.0 µM,66.4%
same,growth inhibition,[5]; at 100.0 µM,73% (active)
same,growth inhibition,[6]; at 1.2 µM,-1%
same,growth inhibition,[6]; at 3.7 µM,2%
same,growth inhibition,[6]; at 11.0 µM,10%
same,growth inhibition,[6]; at 33.0 µM,24%
same,growth inhibition,[6]; at 100.0 µM,92% (active)
same,growth inhibition,[7]; [16],15%
same,growth inhibition,[7]; [17],80% (active)
same,growth inhibition,[7]; at 50.0 µM,67.5%
same,growth inhibition,[8]; at 1.2 µM,-12%
same,growth inhibition,[8]; at 3.7 µM,11%
same,growth inhibition,[8]; at 11.0 µM,6%
same,growth inhibition,[8]; at 33.0 µM,5%
same,growth inhibition,[8]; at 100.0 µM,80% (active)
same,growth inhibition,[9]; [16],2%
same,growth inhibition,[9]; [17],39%
same,growth inhibition,[9]; at 50.0 µM,28.8%
same,growth inhibition,[10]; at 1.2 µM,9%
same,growth inhibition,[10]; at 3.7 µM,9%
same,growth inhibition,[10]; [16],8%
same,growth inhibition,[10]; at 11.0 µM,10%
same,growth inhibition,[10]; at 33.0 µM,13%
same,growth inhibition,[10]; [17],77% (active)
same,growth inhibition,[10]; at 50.0 µM,58.7%
same,growth inhibition,[10]; at 100.0 µM,83% (active)
same,growth inhibition,[11]; at 1.2 µM,-11%
same,growth inhibition,[11]; at 3.7 µM,-1%
same,growth inhibition,[11]; at 11.0 µM,-8%
same,growth inhibition,[11]; at 33.0 µM,8%
same,growth inhibition,[11]; at 100.0 µM,96% (active)
same,growth inhibition,[12]; at 1.2 µM,13%
same,growth inhibition,[12]; at 3.7 µM,17%
same,growth inhibition,[12]; at 11.0 µM,10%
same,growth inhibition,[12]; at 33.0 µM,0%
same,growth inhibition,[12]; at 100.0 µM,87% (active)
same,growth inhibition,[13]; at 1.2 µM,3%
same,growth inhibition,[13]; at 3.7 µM,2%
same,growth inhibition,[13]; at 11.0 µM,8%
same,growth inhibition,[13]; at 33.0 µM,14%
same,growth inhibition,[13]; at 100.0 µM,90% (active)
same,growth inhibition,[14]; [16],-1%
same,growth inhibition,[14]; [17],81% (active)
same,growth inhibition,[15]; at 1.2 µM,-4%
same,growth inhibition,[15]; at 3.7 µM,4%
same,growth inhibition,[15]; at 11.0 µM,1%
same,growth inhibition,[15]; at 33.0 µM,18%
same,growth inhibition,[15]; at 100.0 µM,95% (active)
CCCCCCCCCCCCCCCCNC(=O)/C(=C\c1ccc(Cl)c(Cl)c1)NC(=O)c1ccccc1,growth inhibition,[1]; at 1.2 µM,21%
same,growth inhibition,[1]; at 3.7 µM,8%
same,growth inhibition,[1]; at 11.0 µM,18%
same,growth inhibition,[1]; at 33.0 µM,11%
same,growth inhibition,[1]; at 100.0 µM,77% (active)
same,growth inhibition,[2]; at 1.2 µM,-41%
same,growth inhibition,[2]; at 3.7 µM,-2%
same,growth inhibition,[2]; at 11.0 µM,-4%
same,growth inhibition,[2]; at 33.0 µM,-6%
same,growth inhibition,[2]; at 100.0 µM,9%
same,growth inhibition,[3]; at 1.2 µM,2%
same,growth inhibition,[3]; at 3.7 µM,6%
same,growth inhibition,[3]; at 11.0 µM,6%
same,growth inhibition,[3]; at 33.0 µM,34%
same,growth inhibition,[3]; at 100.0 µM,74% (active)
same,growth inhibition,[4]; at 1.2 µM,-2%
same,growth inhibition,[4]; at 3.7 µM,0%
same,growth inhibition,[4]; [16],14%
same,growth inhibition,[4]; at 11.0 µM,-2%
same,growth inhibition,[4]; at 33.0 µM,-4%
same,growth inhibition,[4]; [17],75% (active)
same,growth inhibition,[4]; at 50.0 µM,93.2% (active)
same,growth inhibition,[4]; at 100.0 µM,49%
same,growth inhibition,[5]; at 1.2 µM,11%
same,growth inhibition,[5]; at 3.7 µM,-5%
same,growth inhibition,[5]; [16],8%
same,growth inhibition,[5]; at 11.0 µM,-7%
same,growth inhibition,[5]; at 33.0 µM,-2%
same,growth inhibition,[5]; [17],29%
same,growth inhibition,[5]; at 50.0 µM,94.2% (active)
same,growth inhibition,[5]; at 100.0 µM,33%
same,growth inhibition,[6]; at 1.2 µM,-1%
same,growth inhibition,[6]; at 3.7 µM,0%
same,growth inhibition,[6]; at 11.0 µM,-4%
same,growth inhibition,[6]; at 33.0 µM,4%
same,growth inhibition,[6]; at 100.0 µM,43%
same,growth inhibition,[7]; [16],-5%
same,growth inhibition,[7]; [17],13%
same,growth inhibition,[7]; at 50.0 µM,55%
same,growth inhibition,[8]; at 1.2 µM,-11%
same,growth inhibition,[8]; at 3.7 µM,-7%
same,growth inhibition,[8]; at 11.0 µM,-6%
same,growth inhibition,[8]; at 33.0 µM,-13%
same,growth inhibition,[8]; at 100.0 µM,52%
same,growth inhibition,[9]; [16],46%
same,growth inhibition,[9]; [17],-10%
same,growth inhibition,[9]; at 50.0 µM,59.2%
same,growth inhibition,[10]; at 1.2 µM,-3%
same,growth inhibition,[10]; at 3.7 µM,-4%
same,growth inhibition,[10]; [16],3%
same,growth inhibition,[10]; at 11.0 µM,-6%
same,growth inhibition,[10]; at 33.0 µM,-7%
same,growth inhibition,[10]; [17],43%
same,growth inhibition,[10]; at 50.0 µM,88.8% (active)
same,growth inhibition,[10]; at 100.0 µM,87% (active)
same,growth inhibition,[11]; at 1.2 µM,0%
same,growth inhibition,[11]; at 3.7 µM,1%
same,growth inhibition,[11]; at 11.0 µM,0%
same,growth inhibition,[11]; at 33.0 µM,5%
same,growth inhibition,[11]; at 100.0 µM,69%
same,growth inhibition,[12]; at 1.2 µM,0%
same,growth inhibition,[12]; at 3.7 µM,-1%
same,growth inhibition,[12]; at 11.0 µM,-3%
same,growth inhibition,[12]; at 33.0 µM,-5%
same,growth inhibition,[12]; at 100.0 µM,47%
same,growth inhibition,[14]; [16],10%
same,growth inhibition,[14]; [17],31%
same,growth inhibition,[14]; at 50.0 µM,89.2% (active)
same,growth inhibition,[15]; at 1.2 µM,7%
same,growth inhibition,[15]; at 3.7 µM,7%
same,growth inhibition,[15]; at 11.0 µM,26%
same,growth inhibition,[15]; at 33.0 µM,24%
same,growth inhibition,[15]; at 100.0 µM,67%
C/C(=N\NC(=S)NNC(=S)N(C)c1ccccc1)c1ccccn1,growth inhibition,[1]; at 1.2 µM,9%
same,growth inhibition,[1]; at 3.7 µM,40%
same,growth inhibition,[1]; at 11.0 µM,97% (active)
same,growth inhibition,[1]; at 33.0 µM,98% (active)
same,growth inhibition,[1]; at 100.0 µM,83% (active)
same,growth inhibition,[2]; at 1.2 µM,-4%
same,growth inhibition,[2]; at 3.7 µM,46%
same,growth inhibition,[2]; at 11.0 µM,97% (active)
same,growth inhibition,[2]; at 33.0 µM,98% (active)
same,growth inhibition,[2]; at 100.0 µM,86% (active)
same,growth inhibition,[3]; at 1.2 µM,11%
same,growth inhibition,[3]; at 3.7 µM,5%
same,growth inhibition,[3]; at 11.0 µM,92% (active)
same,growth inhibition,[3]; at 33.0 µM,98% (active)
same,growth inhibition,[3]; at 100.0 µM,81% (active)
same,growth inhibition,[4]; at 1.2 µM,-9%
same,growth inhibition,[4]; at 3.7 µM,37%
same,growth inhibition,[4]; [16],-19%
same,growth inhibition,[4]; at 11.0 µM,97% (active)
same,growth inhibition,[4]; at 33.0 µM,97% (active)
same,growth inhibition,[4]; [17],98% (active)
same,growth inhibition,[4]; at 50.0 µM,87% (active)
same,growth inhibition,[4]; at 100.0 µM,83% (active)
same,growth inhibition,[5]; at 1.2 µM,18%
same,growth inhibition,[5]; at 3.7 µM,25%
same,growth inhibition,[5]; [16],10%
same,growth inhibition,[5]; at 11.0 µM,98% (active)
same,growth inhibition,[5]; at 33.0 µM,99% (active)
same,growth inhibition,[5]; [17],99% (active)
same,growth inhibition,[5]; at 50.0 µM,90.5% (active)
